Sampled rows, rich in hits. Any-hit rate of the full collection: about 21%.
IL-1B inflam inh = qHTS for Inhibitors of Inflammasome Signaling: IL-1-beta AlphaLISA Primary Screen; THP-1 LPS/ATP IL-1B secretion, AlphaLISA, 16 h; active compounds read low; activity change, % at 57.5 µM; 4.7% of 360,000 active; AID 743279, 2014; in the data active means activity change below about -50%; inconclusive means mostly about -30% to -49%
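Secreted IL-1B measured by AlphaLISA bead assay after 16 h compound exposure of THP-1 cells; compounds (final up to 57.5 uM) added 1 h before LPS (250 ng/mL) and ATP (1.25 mM) stimulation; lower signal means less secretion.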
TDP1 cell noCPT = qHTS for Inhibitors of human tyrosyl-DNA phosphodiesterase 1 (TDP1): qHTS in cells in absence of CPT. DT40 Tdp1-/- hTDP1 cells, no CPT, ATP luminescence, 48 h. Potency, µM (top dose mostly 46.2 µM), usual class: inhibitors. 15% of 420,000 active. AID 686978, 2013; further: nearly all actives have a fitted effect of over 55% in size
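A cellular qHTS used chicken DT40 cells lacking endogenous Tdp1 but carrying stably transfected human TDP1. Compounds were applied without camptothecin, and cell growth kinetics were judged by ATP-dependent luminescence after ≥48 hr.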
ClpP mod = qHTS Assay for Activators of ClpP; ATP-dependent Clp protease proteolytic subunit (Bacillus subtilis (strain 168)), P80244; purified B. subtilis ClpP, FRET peptide cleavage, 20 min; Potency, µM (top dose mostly 57.5 µM); 1.9% of 340,000 active; AID 651965, 2013; active means well fitted falling curve with a large enough effect; inconclusive means small, poorly fitted or top-dose-only effect; inactive means no such curve, though single readings can be large or run the other way; further: the source files actives as falling curves though it sought activators and does not explain the sign; nearly all actives have a fitted effect of over 65% in size
Target sequence (P80244 whole entry, looked up): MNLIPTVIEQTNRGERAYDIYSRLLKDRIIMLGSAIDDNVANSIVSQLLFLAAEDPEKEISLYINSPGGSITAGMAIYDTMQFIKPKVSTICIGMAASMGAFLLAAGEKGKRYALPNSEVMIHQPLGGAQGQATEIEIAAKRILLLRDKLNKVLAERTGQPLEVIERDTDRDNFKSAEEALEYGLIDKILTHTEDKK
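FRET quenching reversal measured ClpP activation: 10 microg/mL B. subtilis ClpP at pH 8 with the FRET-FV decapeptide, read at 430 nm after 320 nm excitation. The 20-min minus 0-min signal was scaled between DMSO/no-enzyme wells and ADEP (5.8 microM final).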
DRD3 antagonist = qHTS of D3 Dopamine Receptor Antagonist: qHTS; D(3) dopamine receptor (Homo sapiens), P35462; D3R cells, DiscoveRx beta-arrestin luminescence, antagonist mode; active compounds read low; max response, negative = inhibition, %; 2.5% of 360,000 active; AID 652054, 2013; in the data active means max response below about -50%; inconclusive means no clear call, values can overlap the other calls
Target sequence (P35462 whole entry, looked up): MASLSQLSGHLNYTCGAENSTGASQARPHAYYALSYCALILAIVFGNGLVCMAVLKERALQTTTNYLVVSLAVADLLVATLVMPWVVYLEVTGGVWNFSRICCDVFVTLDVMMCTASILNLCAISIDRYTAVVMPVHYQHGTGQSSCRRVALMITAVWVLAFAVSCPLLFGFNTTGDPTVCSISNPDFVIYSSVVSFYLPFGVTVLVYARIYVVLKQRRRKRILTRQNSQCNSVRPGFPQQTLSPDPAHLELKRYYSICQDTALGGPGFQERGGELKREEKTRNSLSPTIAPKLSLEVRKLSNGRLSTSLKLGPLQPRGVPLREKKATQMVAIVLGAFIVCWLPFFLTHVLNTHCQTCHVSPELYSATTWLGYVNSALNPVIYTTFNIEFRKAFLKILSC
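Cells plated overnight at 1500 cells/well, then exposed to library compounds with dopamine controls for 90 minutes at 37 degrees C. DiscoveRx reagent added for 30–60 minutes at room temperature; luminescence read, quantitative HTS format.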
DRD3 agonist = qHTS of D3 Dopamine Receptor Agonist: qHTS. max activation, %. D3R DiscoveRx beta-arrestin cells, luminescence, 90 min. 0.58% of 410,000 active. D(3) dopamine receptor (Homo sapiens), P35462. AID 652048, 2013; in the data active means max activation above about 30%
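Agonist mode: compounds and dopamine controls were applied to plated cells for 90 min at 37 degrees C after an overnight attachment at 1500 cells/well. Luminescent read-out followed 30 - 60 minutes at room temperature with DiscoveRx detection reagent.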
DT40 TDP1 CPT = qHTS for Inhibitors of human tyrosyl-DNA phosphodiesterase 1 (TDP1): qHTS in cells in presence of CPT; chicken DT40 Tdp1-/-;hTDP1 cells + 20 nM CPT, ATP luminescence, 48 h; Potency, µM (top dose mostly 46.2 µM), actives largely listed as inhibitors; 12% of 420,000 active; further: nearly all actives have a fitted effect of over 55% in size
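Chicken DT40 Tdp1-/- cells complemented with human TDP1, 400 cells/well, exposed to compounds plus 20 nM camptothecin for at least 48 h at 37 C; viability read as ATP content by CellTiter-Glo luminescence.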
Numbers stand for hits; - = inactive; ? = inconclusive; . = no result shown; [ ] = dose if it differs, or a comment. Unless noted, the call rests on the fitted dose curve; in most records, active means well fitted inhibition curve with a large enough effect; inconclusive means small, poorly fitted or top-dose-only effect; inactive means flat fitted curve, though single readings scatter.

SMILES	IL-1B inflam inh	TDP1 cell noCPT	ClpP mod	DRD3 antagonist	DRD3 agonist	DT40 TDP1 CPT
CN(CC(=O)Nc1ccc(Cl)c(C(F)(F)F)c1)CC(=O)NC1CCCCC1	-	?	-	-	-	16.4µM
O=C1CCCN1CCCNS(=O)(=O)c1ccc(F)c(F)c1	-	-	-	-	-	-
CC(C)=NNc1cnnc2ccc([N+](=O)[O-])cc12	-	13µM	-	-	-	13µM
CCC(=O)Nc1cccc(NC(=O)c2cccc([N+](=O)[O-])c2C)c1	-	23.1µM	.	-	-	?
CCC(=O)N1c2ccc(S(=O)(=O)N3CCN(c4ccccc4)CC3)cc2CC1C (configuration not stated)	.	?	-	.	-	?
Cc1ccc(SCC(=O)Nc2ccc3oc(-c4cccc(C)c4)nc3c2)cc1	.	15µM	-	.	-	?
O=C(Nc1nc2c(s1)CCCC2)c1cc2n(n1)C(C(F)(F)F)CC(C1CC1)N2 (configuration not stated)	-60	?	-	-	-	-
CCOC(=O)c1c(C)[nH]c(C)c1C(=O)CSc1nc2ccccc2n1CC	-	?	-	-	-	?
C=CCC[C@@H](Cc1ccc(F)cc1)C(=O)OC[C@@H]1CCCN1C(=O)[C@H](CC=C)CC(=O)N[C@H](CO)Cc1ccccc1	?	18.4µM	-	-	-	?
CCc1nc(SCC(=O)Nc2ccccc2OC)c2c(C)c(C)sc2n1	?	21µM	-	-	-	?
CC1(C(=O)Nc2ccc3c(c2)OCCO3)CCN1Cc1ccccc1OC(F)F (configuration not stated)	-	?	-	-	-	?
Cc1ccc(-c2csc3ncn(CC(=O)O)c(=O)c23)cc1C	-	-	-	-	-	-
NC(=S)N/N=C/C=C/c1ccccc1	-	5.8µM	-	-	-	5.8µM
CCOC(=O)c1c(-c2ccccc2)oc2ccc(NS(=O)(=O)c3cc(C)c(C)cc3C)cc12	.	10µM	-	.	-	18µM
CCOc1ccc2c(c1)c1nnc(SCC(=O)N3CCC(C)CC3)nc1n2C	?	?	-	-	-	?
O=C(O)/C=C/C(=O)NC1CCCCCCCCCCC1	-	-	-	-	-	-
CN(C(=O)c1cccc(NC(=O)Cc2cccc([N+](=O)[O-])c2)c1)C1CCCC1	.	?	-	-75	-	18µM
COc1cc(OC)cc(C(=O)NCCNc2nc3cc(C)cc(C)c3cc2C#N)c1	-	23.1µM	-	-	-	?
Cc1ccc(NC(=O)CNc2cccc(S(=O)(=O)N3CCOCC3)c2)cc1F	-	?	-	-	-	?
CCCN1CCC(=NNc2ccc(C(=O)O)cc2)CC1	-	-	-	-	-	-
COC(=O)/C(=C(/F)Sc1cc(C)c(O)c(C)c1)C(F)(F)F	-	7.3µM	-	-	-	10µM
CCN1CCN(c2nc(Nc3ccc(C)c(C)c3)nc(N)c2[N+](=O)[O-])CC1	?	23µM	-	-83	-	-
C=Cc1ccc(CN2C(=O)c3ccccc3Sc3ccc(C(=O)OCc4ccco4)cc32)cc1	.	.	-	.	-	.
CC(C)Oc1ccc(CCC(=O)NNC(=O)CCC(=O)O)cc1	-	-	-	-	-	-
C(=C\c1ccccc1)/CN1CCN(C(c2cccs2)c2nnnn2-c2ccc3c(c2)OCCO3)CC1 (configuration not stated)	-	23µM	-	-79	-	?
SMILES	IL-1B inflam inh	TDP1 cell noCPT	ClpP mod	DRD3 antagonist	DRD3 agonist	DT40 TDP1 CPT
O=C(c1cnccn1)N1CCC2(CC1)CN(c1cccc(-c3ccccc3)c1)C2	.	?	.	.	.	18µM
COc1cc(-c2cc(C(=O)O)c3c(OC)c(OC)c(OC)cc3n2)ccc1O	-	-	-	-	-	-
NS(=O)(=O)c1ccc(NNC(=O)c2cccs2)cc1	.	-	.	-	-	-
Brc1ccc(C=Nc2ccc(Nc3ccccc3)cc2)s1	-	16µM	-	-	-	?
CCCn1c(CCC(=O)Nc2cc(Cl)c(OC)cc2OC)nc2cccnc21	.	16µM	-	.	-	?
CCOc1ccc(CCNC(=O)CCCn2c(=O)c3cccn3c3cccnc32)cc1	.	?	-	.	-	?
Cc1cccc(N2CCN(C(=O)CS(=O)(=O)Cc3nc(-c4ccccc4F)oc3C)CC2C)c1 (configuration not stated)	-	?	-	-	-	?
N#Cc1cccc(Oc2ccc(-c3cnc4ccccc4n3)cc2)c1C#N	-	?	?	-	-	-
Cc1ccoc1C(=O)N1CCCC(CCC(=O)N2CCN(c3ccccn3)CC2)C1 (configuration not stated)	-	23µM	.	-	-	?
Cc1ccc(C(=O)OCCOc2cccc(Cl)c2)cc1S(=O)(=O)N1CCOCC1	-	?	.	-	-	?
CCOC(=O)[C@@H]1[C@H]2COc3cc(OC)ccc3[C@@H]2N2C(=O)N(c3cccc(Cl)c3)C(=O)[C@]12C	-	?	-	-	-	?
CCCCCCS(=O)[C@H]1CS(=O)(=O)C[C@@H]1S(=O)CCCCCC (some centres not stated)	-	?	-	-	-	23µM
COc1ccccc1C(=O)NCCNc1nc2cc(C)cc(C)c2cc1C#N	?	18.4µM	-	-	-	?
O=C1NC(=S)S/C1=C\c1cc(Cl)cc(Cl)c1O	-	?	-	-	-	?
CC1(C(=O)NS(=O)(=O)c2cccc(Cl)c2)CCN1C(=O)c1cccc2ccccc12 (configuration not stated)	-	-	-	-	-	-
CCOc1ccc(CNC(=O)Cn2ccc3cc(S(=O)(=O)N4CCCCCC4)ccc32)cc1	?	26µM	-	-	-	16µM
CCCNC(=S)N1CCN(CC)CC1	-	-	-	-	-	-
COCCN(Cc1cc2cc3c(cc2nc1Cl)OCO3)C(=O)Nc1ccccc1OC	-	23µM	-	-	-	16µM

Assay outcomes (PubChem BioAssay)
